Data on 7 molecules can be found in PubChem BioAssay (NCATS).

Several values for one entry are separate records, joined by “and”; a condition that tells them apart may be missing. Equal entries are not always repeated. Records with an inconclusive call do not appear. Where a structure was tested more than once in an assay, its records may differ in their call. Activity calls are given as the source filed them. Calls come from the whole dose curve; as a rule, active = well fitted curve in the direction sought with a large enough effect; inconclusive = small, poorly fitted or top-dose-only effect, or another doubt; inactive = no such curve, though single readings can be large; an effect the other way counts as inactive or inconclusive.

One assay has as its system W2. Description: qHTS profiling for inhibitors of Plasmodium falciparum proliferation (AID 504749). Note: nearly all actives have a fitted effect of over 60% in size. Note: potency is the fitted concentration of half-maximal effect. Particulars: P. falciparum in erythrocytes, SYBR Green DNA, 72 h; series mostly up to 28.7 µM. The gist of the method:
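Parasite proliferation within erythrocytes, 72 h exposure. Endpoint: SYBR Green I fluorescence after overnight lysis at room temperature. Controls: 0.29 uM artemisinin, DMSO.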

Assay [1] concerns HACAT. The assay is described as follows: qHTS assay to identify novel small-molecules to repurpose for Merkel cell carcinoma treatment (AID 1296009). Note: nearly all actives have a fitted effect of over 60% in size. Note: potency is the fitted concentration of half-maximal effect. Particulars: MCC and control cell lines, CellTiter-Glo viability, 72 h. Put shortly: (§1)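 qHTS format: cells treated with library compounds in DMSO across 8 (NPC) or 11 (MIPE) concentrations. Readout after 72 hr at 37 degree celsius was CellTiter-Glo luminescence.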
On the technique in general: In qHTS, concentration-response curves come from the screen itself.

The subject of a further assay is HEK293T. Described as above. The settings on record: MCC and control cell lines, CellTiter-Glo viability, 72 h; at 44.8 µM (top of the series) unless noted. The gist of the method: as §1
(In general: ATP-based viability assays read luminescence as a measure of living cells.)

The test system of another assay is MCC-13. The assay is described as above. The settings on record: MCC and control cell lines, CellTiter-Glo viability, 72 h; series mostly up to 46 µM. Put shortly: as §1
Another assay deals with MCC-26. The assay is described as above. Particulars: MCC and control cell lines, CellTiter-Glo viability, 72 h; series mostly up to 46 µM. The gist of the method:
as §1

The subject of another assay is MKL-1. The description is as above. Particulars: MCC and control cell lines, CellTiter-Glo viability, 72 h; series mostly up to 46 µM. Put shortly: as §1
The next assay has as its system MKL-2. Described as above. Particulars: MCC and control cell lines, CellTiter-Glo viability, 72 h; series mostly up to 46 µM. Put shortly: as §1
Assay [2] relates to NIH3T3. Described as above. The settings on record: MCC and control cell lines, CellTiter-Glo viability, 72 h; at 44.8 µM (top of the series) unless noted. Put shortly:
as §1

The subject of the next assay is UISO. The description is as above. The settings on record: MCC and control cell lines, CellTiter-Glo viability, 72 h; series mostly up to 46 µM. Put shortly: as §1
The test system of another assay is WaGa. Described as above. Particulars: MCC and control cell lines, CellTiter-Glo viability, 72 h; series mostly up to 46 µM. The gist of the method:
as §1

A further assay concerns C33A. The assay is described as follows: Primary qHTS to identify gynecologic anti-cancer compounds using libraries of approved drugs and bioactive compounds (AID 1345084). Note: % is set by controls: 0 for no effect and ±100 for the full control effect; nearly all actives have a fitted effect of over 55% in size. The settings on record: Gynecologic cancer cell panel viability, ATPlite luminescence, 48 h; series mostly up to 57.5 µM. Put shortly:
(§2)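 Five-point cytotoxicity, 48 h drug exposure at 37 C, 5% CO2, on cells seeded 16 h beforehand. ATP content read by ATPlite luminescence.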

A further assay has as its system CAOV3. The assay is described as above. The settings on record: Gynecologic cancer cell panel viability, ATPlite luminescence, 48 h; series mostly up to 57.5 µM. Put shortly: as §2
For a further assay, the system named is CASKI. The description is as above. The settings on record: Gynecologic cancer cell panel viability, ATPlite luminescence, 48 h; series mostly up to 57.5 µM. Put shortly: as §2
The test system of a further assay is Es-2. The assay is described as above. Particulars: Gynecologic cancer cell panel viability, ATPlite luminescence, 48 h; series mostly up to 57.5 µM. The gist of the method: as §2
The next assay deals with HeLa. Described as above. Particulars: Gynecologic cancer cell panel viability, ATPlite luminescence, 48 h; series mostly up to 57.5 µM. The gist of the method: as §2
A further assay has as its system CRL-7250. The assay is described as follows: Cytotoxic Profiling of Annotated Libraries Using Quantitative High-Throughput Screening (AID 1296008). For max response: % is set by controls: 0 for no effect and ±100 for the full control effect. Note: nearly all actives have a fitted effect of over 60% in size. Note: potency is the fitted concentration of half-maximal effect. Particulars: Five cell lines viability, CellTiter-Glo ATP luminescence, 48-72 h; max response: stronger effect = lower value. The gist of the method:
(§3)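 Compounds were pin-transferred onto cells and incubated 48 or 72 hr at 37 degree Celsius, 95% humidity. CellTiter-Glo was added, plates sat 10 min at room temperature, then ATP-coupled luminescence was imaged as the viability read-out.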

Assay [3] relates to HaCat. The description is as above. Particulars: Five cell lines viability, CellTiter-Glo ATP luminescence, 48-72 h; max response: stronger effect = lower value. Put shortly:
as §3

A further assay deals with KB-3-1. The description is as above. The settings on record: Five cell lines viability, CellTiter-Glo ATP luminescence, 48-72 h; max response: stronger effect = lower value. The gist of the method: as §3
Assay [4] has as its system NIH3T3. The description is as above. Particulars: Five cell lines viability, CellTiter-Glo ATP luminescence, 48-72 h; max response: stronger effect = lower value. The gist of the method: as §3
Another assay relates to HEK293. Described as above. Particulars: Five cell lines viability, CellTiter-Glo ATP luminescence, 48-72 h; max response: stronger effect = lower value. Put shortly: as §3
Setting [5] is: at 44.8 µM (top of the series) unless noted.

Take `Nc1ccc(S(=O)(=O)Nc2ccccn2)cc1`: the Potency result in the assay with W2, in the assay with MCC-13, with MCC-26, in the assay on MKL-1, in the assay with MKL-2 and with UISO was “inactive” throughout. Further, the Potency result in the assay with WaGa, in the assay with C33A, with CAOV3, in the assay with CASKI and in the assay on Es-2 was “inactive” throughout. Further, the call in the assay with HACAT [1] (setting [5]), with HEK293T and with NIH3T3 [2] was inactive.
Turning to `CC1(C)[C@H](C(=O)O)N2C(=O)C[C@H]2S1(=O)=O`, the Potency result in the assay with C33A, with CAOV3, with CASKI, with Es-2 and with HeLa was “inactive” throughout.
With `N=C(N)c1ccc(OCCCCCOc2ccc(C(=N)N)cc2)cc1`, the Potency in the assay with W2 is 0.478 µM (active). Also, the Potency entry in the assay with CAOV3, with CASKI, with Es-2 and with HeLa was “inactive” throughout.
Turning to `CC(C)C1CCC(C(=O)N[C@H](Cc2ccccc2)C(=O)O)CC1` (stereo partly drawn), the max response was -2.02% (inactive) and -1.93% (inactive) with CRL-7250; -8.21% (inactive) and -7.47% (inactive) with HaCat [3]; 4.69% (inactive) and 4.96% (inactive) in the assay on KB-3-1; 0.816% (inactive) and -0.595% (inactive) with NIH3T3 [4]. Moreover, the Potency entry in the assay on MCC-13, in the assay with MKL-1, in the assay on MKL-2, with UISO, in the assay with WaGa and in the assay on C33A was “inactive” throughout. The Potency result in the assay on CAOV3, in the assay with CASKI, with Es-2 and in the assay on HeLa was “inactive” in each case.
Consider `COc1ncnc(NS(=O)(=O)c2ccc(N)cc2)c1OC`, for which the Potency entry with W2, in the assay on MCC-13, in the assay on MCC-26, in the assay with MKL-1, in the assay with MKL-2 and with UISO was “inactive” each time. Besides, the Potency entry in the assay on WaGa, in the assay on C33A, in the assay on CAOV3, with CASKI and with Es-2 was “inactive” throughout. Besides, the results for the Potency in the assay with HEK293 and in the assay on NIH3T3 [4] were 3.32 µM (active) and 16.6 µM (active), respectively. Besides, the call with HEK293, in the assay with HaCat [3], with HACAT [1] (setting [5]) and in the assay on HEK293T was inactive. Moreover, the max response with HaCat [3] is -20.7% (inactive); in the assay on KB-3-1 it was -15% (inactive) and 8.7% (inactive); in the assay with NIH3T3 [4], -17.7% (inactive).
As to `NCCCC(O)(P(=O)(O)O)P(=O)(O)O`, the Potency entry in the assay on W2, in the assay with MCC-13, with MKL-1, with MKL-2, in the assay with UISO and in the assay on WaGa was “inactive” in each case. The Potency result with C33A, in the assay with CAOV3, in the assay on CASKI, in the assay on Es-2 and with HeLa was “inactive” throughout. In addition, the call in the assay with CRL-7250, in the assay with NIH3T3 [4] and in the assay on NIH3T3 [2] was inactive. Moreover, the max response was -6.79% (inactive) in the assay on HaCat [3]; 17.7% (inactive) and -6.17% (inactive) with KB-3-1; 0.802% (inactive) with NIH3T3 [4].
`CC(=O)Oc1ccccc1C(=O)Nc1ncc([N+](=O)[O-])s1`: the outcome in the assay with HaCat [3], in the assay with NIH3T3 [4], with HACAT [1] (at 44.8 µM (top of the series)) and in the assay on HACAT [1] (at 92 µM (top of the series)) was inactive. Moreover, the max response with KB-3-1 is -5.17% (inactive) and -18.8% (inactive). For the same molecule, the Potency entry in the assay on MCC-13, in the assay on MCC-26, in the assay on MKL-1, with C33A, in the assay with CAOV3 and in the assay on CASKI was “inactive” each time. Also, the outcome in the assay with NIH3T3 [2] was “inactive [at 92 µM]”. In addition, the Potency entry in the assay with WaGa is “inactive and 16.8 µM (active)”.
